# Neddylation inh = blocks human cullin neddylation; P61081+Q13564; TR-FRET cullin neddylation, biochemical; inhibition, % at 25 µM; 360,000 compounds, 0.58% hits; in the data active means inhibition above about 36%
# PfGluPho inh = PfG6PD (Plasmodium falciparum) enzyme inhibition. PfGluPho enzyme, NADPH resazurin-diaphorase fluorescence. inhibition, % at 20 µM. 350,000 compounds, 0.78% hits. AID 504690;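 active means inhibition reaching at least a set limit at 20 µM in the primary screen, cut at about 59% in these data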;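 further: 0% = DMSO wells with substrate and 100% = DMSO wells lacking glucose-6-phosphate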
# A3G deaminase = inhibitors of human APOBEC3G DNA deaminase; Q9HC16; recombinant A3G, ssDNA deamination FAM/TAMRA fluorescence; inhibition, % at 20 µM; 330,000 compounds, 0.28% hits; AID 493012;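 active means inhibition of at least 40% at 20 µM, with no more than 30% in the related APOBEC3A deaminase screen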;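 further: plate controls were DMSO wells with A3G for no effect and wells lacking A3G enzyme for full effect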
# A3A deaminase = inhibitors of human APOBEC3A DNA deaminase. recombinant A3A, FAM/TAMRA ssDNA deamination fluorescence. 330,000 compounds, 0.41% hits. P31941. inhibition, % at 20 µM;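 active means at least 40% inhibition at 20 µM here, with at most 30% in a related deaminase screen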;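 further: plate controls were A3A with DMSO for no effect and wells lacking A3A enzyme for full effect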
# NPR2 activator = GC-B (human) receptor activation; activation, % at 10 µM; 370,000 compounds, 0.11% hits; HEK293-GC-B cells, CNP EC30, cGMP TR-FRET; 0% at EC30 CNP, 100% saturating CNP;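 active means activation at 10 µM reaching about 35% in either raw or pattern-adjusted values, limit read from the data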
# NPR1 activator = GC-A (human) enzyme activation; activation, % at 10 µM; HEK293 GC-A cells, cGMP TR-FRET, EC30 ANP; 0% at EC30 ANP, 100% saturating ANP; 370,000 compounds, 0.14% hits; AID 1671463; in the data active means activation above about 40%
# Target sequence (P16066 whole entry, looked up): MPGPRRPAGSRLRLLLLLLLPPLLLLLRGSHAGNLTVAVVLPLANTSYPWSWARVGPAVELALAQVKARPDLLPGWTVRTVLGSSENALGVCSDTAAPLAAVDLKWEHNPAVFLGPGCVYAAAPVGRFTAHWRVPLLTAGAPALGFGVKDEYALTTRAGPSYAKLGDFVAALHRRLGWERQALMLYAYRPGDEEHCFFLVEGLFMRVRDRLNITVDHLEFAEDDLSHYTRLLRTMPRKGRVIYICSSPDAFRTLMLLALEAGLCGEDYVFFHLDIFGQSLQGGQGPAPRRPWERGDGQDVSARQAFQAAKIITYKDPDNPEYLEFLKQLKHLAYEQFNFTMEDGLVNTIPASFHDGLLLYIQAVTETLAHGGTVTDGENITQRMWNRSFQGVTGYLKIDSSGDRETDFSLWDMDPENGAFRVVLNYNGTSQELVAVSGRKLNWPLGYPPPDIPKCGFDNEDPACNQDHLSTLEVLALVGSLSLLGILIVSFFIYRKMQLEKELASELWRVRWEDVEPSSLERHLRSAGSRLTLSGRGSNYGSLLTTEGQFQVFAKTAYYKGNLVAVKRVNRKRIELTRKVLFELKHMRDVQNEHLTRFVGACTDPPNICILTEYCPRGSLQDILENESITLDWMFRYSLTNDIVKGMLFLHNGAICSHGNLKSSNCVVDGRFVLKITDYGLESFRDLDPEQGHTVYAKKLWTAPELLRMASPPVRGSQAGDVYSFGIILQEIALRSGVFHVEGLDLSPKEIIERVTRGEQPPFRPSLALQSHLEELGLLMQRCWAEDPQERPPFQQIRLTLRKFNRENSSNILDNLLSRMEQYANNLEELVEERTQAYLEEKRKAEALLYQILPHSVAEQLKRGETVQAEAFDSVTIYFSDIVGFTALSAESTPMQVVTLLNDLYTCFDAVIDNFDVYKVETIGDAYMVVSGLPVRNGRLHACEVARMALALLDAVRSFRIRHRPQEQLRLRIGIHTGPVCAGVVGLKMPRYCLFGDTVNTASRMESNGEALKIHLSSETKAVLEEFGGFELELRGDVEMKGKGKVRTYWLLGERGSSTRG
# APOBEC3G confirm = APOBEC3G (human) deaminase inhibition, confirmed | shares compounds with A3G deaminase | recombinant A3G ssDNA deaminase, UDG/FAM-TAMRA fluorescence | inhibition, % at 20 µM | 890 compounds, 72% hits | AID 493152;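 active means inhibition reaching a set limit in any replicate at 20 µM, the limit being 80% of the first screen's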
# UDG ctr A3G = E. coli UDG inhibition in APOBEC3G counter-screen. shares compounds with A3G deaminase. UDG counterscreen, FAM/TAMRA oligo fluorescence. inhibition, % at 20 µM. 710 tested, under 10 active. AID 504715;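 active means compounds giving 40% or more inhibition at 20 µM in any one of the three replicates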;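 further: plate controls were DMSO wells with UDG and oligo for no effect and DMSO wells lacking both for full effect; inhibitors lower the FAM signal released by uracil excision and alkaline cleavage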
# Active calls of the source: *; x = not tested or not shown. Hits are enriched below; roughly 2% of the tested compounds scored in any of these assays.
SMILES,Neddylation inh,PfGluPho inh,A3G deaminase,A3A deaminase,NPR2 activator,NPR1 activator,APOBEC3G confirm,UDG ctr A3G
S=c1[nH]c2ccc(Cl)cc2[nH]1,4,51,41*,-1,-2,1,81*,-3
Nn1c(COc2ccc(Cl)cc2)n[nH]c1=S,0,19,53*,1,-11,0,58*,3
COc1cc(C2Nc3ccccc3C(=O)N2c2ccccc2OC)ccc1O (configuration not stated),x,11,-3,-1,1,-3,x,x
COc1ccc(NC(=O)CSc2nnc(-c3cccs3)o2)cc1Cl,x,x,x,x,-2,-2,x,x
CCOC(=O)c1c(-c2ccc(C)o2)csc1NC(=O)CSc1nnc(C)s1,-3,47,-2,-5,6,3,x,x
COc1ccc(N2CC(C(=O)N/N=C/c3ccccc3)CC2=O)cc1 (configuration not stated),1,-6,0,2,-2,-1,x,x
CC(C)C(=O)NC(c1cccs1)c1cc([N+](=O)[O-])c2cccnc2c1O (configuration not stated),-32,32,54*,2,x,x,13*,-1
CCn1c(C)c(CS(=O)(=O)c2ccccc2)[nH]c1=O,7,-2,49*,0,-2,-3,87*,-3
COC(=O)[C@]12C[C@H](CC(=O)NCc3ccc(C)o3)C(=O)N(CCC3=CCCCC3)C1=C[C@H](C(C)C)O[C@@H]2C1CC1,x,x,x,x,-3,-2,x,x
CCOC(=O)c1cc(-c2ccc(OC)cc2)nn1-c1ccccc1C(=O)O,-1,7,63*,27,3,-1,41*,-3
CCCCn1c(N)c(N(CC(C)C)C(=O)c2cc(-c3ccc(OC)c(OC)c3)nc3ccccc23)c(=O)[nH]c1=O,11,5,-1,27,-3,0,x,x
CCn1c(-c2cccc(S(=O)(=O)N3CCCC3)c2)n[nH]c1=S,1,20,51*,1,3,2,27*,-2
Nc1nc(-c2cc3c(cc2Cl)OCCO3)cs1,-13,0,52*,-1,-3,0,-9,-3
CC1CCCCC1N(C(=O)c1cc(C2CC2)on1)C1CCCCC1 (configuration not stated),x,x,x,x,-8,-6,x,x
O=C(N/N=C/c1ccncc1)c1nc2ccccc2c(=O)[nH]1,-25,27,-5,-3,-5,-6,x,x
N#Cc1cn(CC(=O)O)c2ccccc12,2,-15,70*,-12,5,0,-5,-3
COC(=O)[C@H](C(C)C)N1CCc2nnn(Cc3ccc(C)cc3)c2-c2cc(F)ccc2S1(=O)=O,x,x,x,x,-6,2,x,x
S=c1[nH]nc(-c2ccco2)n1/N=C/c1ccccn1,x,x,59*,-1,x,x,83*,1
Cc1cc(F)ccc1S(=O)(=O)Nc1ncnc2sc3c(c12)CCC3,5,-11,51*,-1,2,-1,-4,2
c1ccc(CCc2nn3c(C4COc5ccccc5O4)nnc3s2)cc1 (configuration not stated),-2,49,48*,2,0,8,31*,3
O=C(Cc1ncon1)Nc1ccc(F)c(F)c1F,6,4,66*,0,0,2,4,x
CCOC(=O)CC[C@H]1CC[C@]2(CCCN(S(=O)(=O)C3CCCCC3)C2)O1,x,x,x,x,3,2,x,x
NC(=O)N/N=C/c1cn(-c2ccccc2)nc1-c1cccs1,8,4,0,4,-7,-12,x,x
O=C(COc1ccc(Cl)cc1)Nc1nc(-c2ccncc2)cs1,-1,47,42*,2,-1,10,29,x
C#CCN1C(C(=O)OC)CN(CCCCCC)CCS1(=O)=O (configuration not stated),x,x,x,x,-1,4,x,x
SMILES,Neddylation inh,PfGluPho inh,A3G deaminase,A3A deaminase,NPR2 activator,NPR1 activator,APOBEC3G confirm,UDG ctr A3G
COC(=O)c1ccc(CSc2n[nH]c(=S)s2)o1,-4,21,50*,0,2,4,59*,3
C#CCCCN([C@H](C(=O)OC)C(C)C)S(=O)(=O)c1ccc(F)cc1Br,x,x,x,x,-6,-2,x,x
CC(=O)N(Cc1ccccc1)c1nccs1,x,x,x,x,-5,4,x,x
CC(NC(=O)Cc1cccs1)c1ccccc1 (configuration not stated),-8,6,-4,0,1,4,x,x
Cc1cc(-c2n[nH]c(=S)n2/N=C/c2cccc(O)c2)n[nH]1,12,20,49*,-1,3,-4,82*,-4
C[C@H]1[C@@H](NC(=O)C(c2ccccc2)c2ccccc2)CC[C@@]23CCCN2C(=O)CCC[C@@H]13,x,x,x,x,-7,-7,x,x
CN(C)C(=O)C[C@H]1C[C@@H]2c3cc(NC(=O)NC4CCCC4)ccc3O[C@@H]2[C@@H](CO)O1,x,x,x,x,-2,2,x,x
Cc1ccc(-n2c(-c3ccco3)n[nH]c2=S)cc1,13,22,45*,-3,-1,-2,72*,1
CCOC(=O)C1=C(C)NC(C)=C(C(=O)OCC)C1c1ccc(OC)cc1,x,-3,-7,-6,2,-16,x,x
S=c1[nH]nc(-c2ccncc2)n1/N=C/C=C/c1ccco1,4,24,57*,11,1,0,74*,2
Cc1ccc(S(=O)(=O)/C(C#N)=C/c2c(N3CCCCC3)nc3ccccn3c2=O)cc1,-4,4,49*,-2,-11,0,-3,-3
C=C(C)C(=O)N1CC2(CC(c3cccc(NC(=O)/C=C\C=C/C)c3)=NO2)C[C@H]1C(N)=O (some centres not stated),-14,21,21,3,-1,4,x,x
NC(=O)C1CCN(c2nc(-c3ccc4c(c3)OCCCO4)cs2)CC1,x,x,x,x,-5,-3,x,x
O=C(O)CC(Sc1n[nH]c(=S)s1)C(=O)O (configuration not stated),-1,39,44*,1,4,-3,60*,3
O=C(CNC(c1ccccc1)c1ccccc1)Nc1ccccc1Br,8,-25,50*,-4,-2,-12,-6,0
Cc1cc(-c2n[nH]c(=S)n2/N=C/c2cccc([N+](=O)[O-])c2)n[nH]1,-15,15,65*,-2,-2,-7,73*,-2
O=c1[nH]c(CS(=O)(=O)c2ccccc2)nc2ccccc12,7,-3,-5,1,2,5,x,x
COc1ccc(-c2cc(-c3nnc(SCC(=O)NC4CCCCC4)n3N)[nH]n2)cc1,x,x,x,x,-6,0,x,x
O=S1OC(c2ccccc2)c2cc(Cl)ccc21 (configuration not stated),4,30,41*,5,1,0,4,x

# Compound activity: PubChem BioAssay, Sanford-Burnham Center for Chemical Genomics
